Bioassay records: PubChem, several laboratories
Hits are enriched below; roughly 4% of the tested compounds scored in any of these assays.
Gli-Sufu block = Gli-Sufu pathway antagonists, primary screen, luciferase luminescence, Sufu-KO-LIGHT cells, uHTS | Sufu-KO-LIGHT fibroblasts, Gli luciferase reporter luminescence | inhibition, % at 5 µM | hit rate 0.74% among 340,000 | AID 588413, 2011;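 active means inhibition above about 55%, limit read from the data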;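 further: 0% = DMSO-treated cells and 100% = wells with medium but no cells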
Shn3 inh set2 = reduction of Shn3 3'UTR firefly luciferase signal, primary screen, Schnurri-3 inhibitor project, cell-based, Clone20 osteoblasts, set 2; Clone20 osteoblast Shn3 3'UTR firefly luciferase, 24 h; hit rate 0.52% among 360,000; inhibition, % at 12.5 µM; AID 588674, 2011;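 active means mean inhibition of at least 75% with every replicate also reaching 75%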;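 further: 0% = median of neutral control wells and 100% = pilot-screen positive control compound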
Mdm2 MdmX PPI = inhibitors of human Mdm2-MdmX association, primary screen, cell-based, luminescence, split luciferase, SaOS-2, uHTS; Protein Mdm4 (Homo sapiens) + E3 ubiquitin-protein ligase Mdm2 (Homo sapiens), …; SaOS-2 split-luciferase Mdm2/MdmX complementation; inhibition, % at 8 µM; hit rate 3% among 330,000; AID 485346, 2010;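 active means inhibition of at least 50% at 8 µM in the primary screen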
Target sequence (O15151 whole entry, looked up): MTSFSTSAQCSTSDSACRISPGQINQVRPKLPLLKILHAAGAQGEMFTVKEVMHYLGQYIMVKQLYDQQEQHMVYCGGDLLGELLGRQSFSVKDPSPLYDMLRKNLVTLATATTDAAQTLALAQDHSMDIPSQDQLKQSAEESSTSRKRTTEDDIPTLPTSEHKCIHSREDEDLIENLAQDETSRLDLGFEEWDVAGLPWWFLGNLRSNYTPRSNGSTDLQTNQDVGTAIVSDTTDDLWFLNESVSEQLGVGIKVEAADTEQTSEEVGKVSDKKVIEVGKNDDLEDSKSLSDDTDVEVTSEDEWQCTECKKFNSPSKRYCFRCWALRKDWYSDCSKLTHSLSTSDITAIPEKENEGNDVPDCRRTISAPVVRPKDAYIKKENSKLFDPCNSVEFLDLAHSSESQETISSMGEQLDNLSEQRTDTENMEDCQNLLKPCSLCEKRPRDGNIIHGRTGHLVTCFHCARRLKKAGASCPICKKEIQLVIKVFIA
Target sequence (Q00987 whole entry, looked up): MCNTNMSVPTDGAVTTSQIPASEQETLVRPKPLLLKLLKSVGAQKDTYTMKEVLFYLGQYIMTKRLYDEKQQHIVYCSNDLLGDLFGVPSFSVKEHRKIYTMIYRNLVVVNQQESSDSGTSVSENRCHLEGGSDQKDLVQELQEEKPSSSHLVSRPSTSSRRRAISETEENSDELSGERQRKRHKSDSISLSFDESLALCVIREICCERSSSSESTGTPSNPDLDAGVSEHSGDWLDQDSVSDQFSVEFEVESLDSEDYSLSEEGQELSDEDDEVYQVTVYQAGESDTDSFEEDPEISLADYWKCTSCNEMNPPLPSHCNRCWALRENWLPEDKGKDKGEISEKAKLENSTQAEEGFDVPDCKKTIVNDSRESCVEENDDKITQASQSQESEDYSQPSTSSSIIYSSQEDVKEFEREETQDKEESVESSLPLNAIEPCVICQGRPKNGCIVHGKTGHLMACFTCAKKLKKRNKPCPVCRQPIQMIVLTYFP
Beta cell apopt = inhibitors of cytokine-induced beta cell apoptosis, primary screen, luminescence. INS-1E cytokine-induced death, ATP luminescence, 48 h; percent of positive-control rescue, neutral wells zero. protection from apoptosis, % (concentration not given with the values). hit rate 0.8% among 300,000;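 active means Every replicate reaches about 75%, or at least half do and their mean reaches it too, limit read from the data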;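 further: 0% = cytokine-treated negative control wells and 100% = positive control rescue; higher means more ATP so stronger rescue from cytokine killing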
CSC inhib = cancer stem cell viability inhibitors, primary screen, luminescence; cancer stem cell-like cells viability; inhibition, % at 7.5 µM; hit rate 1.1% among 300,000; in the data active means inhibition above about 75%; tested in HMLE shEcad cells
PAX8 inh HTS = inhibitors of PAX8-driven TPO luciferase reporter, primary screen, RMG-I cells, single concentration. AID 652154, 2013. SteadyGlo, 24 h. hit rate 1.2% among 360,000. inhibition, % at 12.6 µM;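 active means mean replicate inhibition at least 60% with every replicate also reaching 60%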;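 further: luciferase light reporting Pax8 driven TPO promoter activity; plate controls were median of neutral control wells for no effect and mitoxantrone controls for full effect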
Gli-Sufu confirm = Gli-SUFU pathway antagonists, confirmation, single concentration, luciferase luminescence, Sufu-KO-LIGHT cells; Gli luciferase reporter; hit rate 40% among 2,500; shares compounds with Gli-Sufu block; AID 602428, 2012; inhibition, % at 5 µM;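 active means mean inhibition at 5 µM reaching about 45%, limit read from the data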;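 further: plate controls were DMSO-treated cells for no effect and wells lacking cells for full effect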
SufuKO cytotox = cytotoxicity in Sufu-KO-LIGHT cells, confirmation, cytotoxicity control for Gli-SUFU antagonist project, cell-based, ATP luminescence, single concentration. hit rate 32% among 2,500. shares compounds with Gli-Sufu block. cytotoxicity, % at 5 µM;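 active means mean cytotoxicity at 5 µM above about 25%, limit read from the data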;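 further: cells exposed to compound overnight for roughly 16 to 18 hours; plate controls were DMSO wells with cells for no effect and medium without cells for full effect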
Wnt3a counter = Wnt3a reporter signal inhibition, confirmation, counter-screen for Gli-SUFU antagonist project, Wnt-LIGHT cells, luminescence, single concentration. Wnt3a-driven luciferase reporter. shares compounds with Gli-Sufu block. AID 651995, 2013. inhibition, % at 6.25 µM. hit rate 20% among 2,500;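 active means mean inhibition above about 25%, limit read from the data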
The depositor's hits bear a star; . = not tested or not shown.

SMILES | Gli-Sufu block | Shn3 inh set2 | Mdm2 MdmX PPI | Beta cell apopt | CSC inhib | PAX8 inh HTS | Gli-Sufu confirm | SufuKO cytotox | Wnt3a counter
COc1ccc(NC(=O)Nc2ccc3c(c2)[C@H]2C[C@@H](CC(=O)NCc4ccncc4)O[C@@H](CO)[C@H]2O3)cc1 | . | . | . | . | . | -19 | . | . | .
CC1CCCN(CCOc2cccc(Oc3ccccc3)c2)C1 (stereo not drawn) | 51 | -4 | 26 | . | . | 32 | 27 | 9 | -14
CCC(=O)N1[C@@H](CO)[C@H](c2ccc(-c3ccc(C#N)cc3)cc2)C12CN(C(C)=O)C2 | . | . | . | . | . | 5 | . | . | .
Cc1nc2ccccc2c2oc(C(=O)N3CCN(C4CCCCC4)CC3)cc12 | 55 | 81 | 13 | 23 | 21 | 7 | 46* | 12 | -15
CCCCCCCCCCCC1N=C(N)NC(CCCO)=C1C(=O)OC (stereo not drawn) | 78* | 25 | . | . | . | 8 | 23 | 10 | 27*
CC(C)NC(=O)N[C@H]1CC[C@@H](CCn2cc(-c3ccccc3)nn2)O[C@@H]1CO | . | . | . | . | . | -10 | . | . | .
CCC(=O)NC1CCN(C(=S)NC)CC1 | 57* | -15 | 13 | 4 | . | -30 | 6 | 5 | -22
CCCC(c1nnnn1Cc1ccco1)N1CCN(c2ccccc2)CC1 (stereo not drawn) | -5 | 3 | 3 | -4 | -9 | 24 | . | . | .
COc1ccccc1Cn1c(=O)c2ccccc2n2c(SCc3csc(C)n3)nnc12 | 2 | 2 | 15 | 11 | -6 | . | . | . | .
C[C@H](CO)N1C[C@H](C)[C@@H](CN(C)S(=O)(=O)c2ccc(F)cc2)Oc2ccc(NC(=O)CCCCCC(=O)Nc3ccccc3N)cc2C1=O | . | . | . | . | . | -5 | . | . | .
CC(=O)c1c(C)[nH]c(C(=O)OCC(=O)Nc2ccc(Cl)cc2[N+](=O)[O-])c1C | 75* | 92* | 36 | 113* | -3 | 36 | 75* | 31* | 24
CCOC(=O)C1(CCCc2ccccc2)CCN(Cc2nccn2CC)CC1 | 50 | 29 | 6 | 13 | 35 | 6 | 33 | 10 | -17
CCOc1ccccc1-c1nc(CN2CCCC2c2nccs2)c(C)o1 (stereo not drawn) | 50 | 16 | 3 | 1 | -6 | 29 | 26 | 4 | -2
COc1ccc(N2CCN(C(=O)c3ccc(CS(=O)c4cccc(C)c4)o3)CC2)cc1 (stereo not drawn) | 14 | 18 | 27 | -6 | -5 | 28 | . | . | .
COCCCNC(=S)N1CCN(S(=O)(=O)c2ccc(OC)cc2)CC1 | 69* | 2 | 28 | 5 | -4 | 5 | 11 | 16 | -6
Cc1ccc(/C=C/c2nc3ccccc3s2)s1 | -47 | 13 | 8 | 7 | 6 | . | . | . | .
CC12N=C3SCC(=O)N3[C@H](c3ccccc3O1)[C@H]2CO[Si](C)(C)C(C)(C)C | . | . | . | . | . | 6 | . | . | .
Cc1cc(NC(=O)CSc2nc(-c3cccs3)cc(C(F)(F)F)n2)no1 | 45 | 31 | 47 | . | . | . | . | . | .
CN1CCN(C2=Cc3ccccc3Sc3cc(F)c(Cl)cc32)CC1 | 54 | -4 | 37 | 5 | 40 | . | 23 | 0 | -34
CC(C)Oc1ccccc1C1CC(=O)Nc2cc3c(cc21)OCCO3 (stereo not drawn) | 55 | 77 | 48 | 19 | -31 | 80* | 60* | 59* | 5
C(=NN1CCCCCC1)c1ccc2ccccc2n1 | 68* | 86* | . | . | . | . | 89* | 73* | 106*
